Bioassay records as filed in PubChem.
CYP2C19 activ: activators of human cytochrome P450 2C19; P33261; recombinant CYP2C19, luciferin-H EGE luminescence; hits give high values; 0 = fully inhibited enzyme, 1 = untreated enzyme; activation factor at 5 µM; 96,000 tested, under 10 active; AID 1025;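 active = activation factor of at least 2 at 5 µM in the primary screen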;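 also: 0 = wells with 2.5 mM tranylcypromine and 1 = vehicle-only wells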
CYP2C19 inhib: inhibitors of human CYP2C19 | P33261 | CYP2C19 Supersomes, luciferin-H EGE luminescence, 30 min | inhibition, % at 5 µM | actives 21% (n = 96,000) | AID 778;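 active = CYP2C19 inhibition above a set limit at 5 µM in the primary screen, cut at about 50% in these data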;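 also: plate controls were negative control wells for no effect and 2.5 mM tranylcypromine positive control for full effect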
F-actin modifier: alters cytoskeleton assembly in HUVEC cells; HUVEC TNFa F-actin phalloidin imaging, high content; inhibition, % at 2 µM; actives 0.18% (n = 91,000); AID 836;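 active = inhibition above the batch mean plus 3 SD and confirmed as a hit by visual image inspection, cut at about 30% in these data, passing the limit was not always enough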
E-sel TNF inh: blocks E-selectin expression induced by TNF alpha. AID 1246. HUVEC TNFa-induced E-selectin immunofluorescence, high content. actives 0.71% (n = 120,000). inhibition, % at 2 µM;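 active = inhibition above the batch mean plus 3 SD, and confirmed as a hit on visual image review, cut at about 43% in these data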;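 also: 0% = TNF-stimulated DMSO wells and 100% = unstimulated control wells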
CYP2C9 inhib: inhibitors of human CYP2C9; P11712; CYP2C9 Supersomes, luciferin-H conversion, luminescence; inhibition, % at 5 µM; actives 20% (n = 96,000); AID 777;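 active = blocking of liver enzyme CYP2C9 beyond about 50% at 5 µM, limit read from the data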
Target sequence (P11712 whole entry, looked up): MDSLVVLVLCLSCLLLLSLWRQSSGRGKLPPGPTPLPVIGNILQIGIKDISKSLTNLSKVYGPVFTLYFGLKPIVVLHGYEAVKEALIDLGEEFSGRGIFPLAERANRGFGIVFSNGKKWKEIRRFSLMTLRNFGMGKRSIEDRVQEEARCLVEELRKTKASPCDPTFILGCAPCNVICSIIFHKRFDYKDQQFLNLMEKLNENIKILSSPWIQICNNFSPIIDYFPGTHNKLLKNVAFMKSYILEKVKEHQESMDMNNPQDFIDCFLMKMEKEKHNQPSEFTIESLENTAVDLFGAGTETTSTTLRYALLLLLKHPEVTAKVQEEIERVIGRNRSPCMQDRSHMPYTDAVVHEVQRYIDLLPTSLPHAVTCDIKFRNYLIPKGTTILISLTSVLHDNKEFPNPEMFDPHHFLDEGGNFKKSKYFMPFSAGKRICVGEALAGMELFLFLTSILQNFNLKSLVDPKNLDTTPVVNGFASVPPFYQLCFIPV
CYP2C9 activ: increases human cytochrome P450 2C9 activity; recombinant CYP2C9, luciferin-H conversion, luminescence; hits give high values; factor 1 = untreated enzyme, 0 = blocked; P11712; actives 1.4% (n = 96,000); activation factor at 5 µM; AID 1024;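 active = activation factor of 2 or more for CYP2C9 at a 5 µM dose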;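 also: 0 = sulfaphenazole-blocked wells and 1 = vehicle-only wells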
* marks the source's active call; other numbers are inactive results; · = no result given. A selection: hits, their analogues and other compounds. The true share with any hit is near 22%.

SMILES | CYP2C19 activ | CYP2C19 inhib | F-actin modifier | E-sel TNF inh | CYP2C9 inhib | CYP2C9 activ
Cc1ccc(C(=O)N(NC2=NS(=O)(=O)c3ccccc32)S(=O)(=O)c2ccc(C)cc2)cc1 | 0.8 | 18 | -5 | -3 | 42 | 0.6
O=C(N/N=C/c1ccncc1)/C(=C/c1ccccc1)NC(=O)c1ccccc1 | 0.5 | 51* | -6 | -39 | 79* | 0.2
Cc1occc1C(=O)N1CCN(c2ccc(Cl)c(Cl)c2)CC1 | 0 | 98* | -7 | -34 | 83* | 0.2
O=C(c1ccccc1)c1cc(-c2ccccc2)on1 | 0.5 | 51* | 9 | -15 | -13 | 1.1
CN(C)c1nc(N)nc(CSc2nnnn2-c2ccc(C(=O)O)cc2)n1 | 1 | -4 | 3 | · | -21 | 1.2
CC(=O)Nc1ccc(S(=O)(=O)Oc2ccc(N3C(=O)C4CCCCC4C3=O)cc2)cc1 (stereo not given) | 0.7 | 26 | -7 | 1 | 47 | 0.5
O=C(CN(CCc1ccccc1)S(=O)(=O)c1ccc(Br)cc1)N/N=C/c1ccccc1C(=O)O | · | · | · | -12 | · | ·
O=C(COC(=O)c1ccco1)Nc1nc2ccccc2s1 | 0.7 | 33 | -37 | · | 35 | 0.7
Cc1ccc(C(=O)CN2/C(=C(\O)c3ccccc3)C(=O)c3ccccc3S2(=O)=O)c(C)c1 | 0.8 | 20 | 13 | 15 | 69* | 0.3
Cc1ccc(OCC(=O)Nc2cccc(O)c2)cc1C | 0.8 | 17 | -9 | -28 | -43 | 1.4
O=C(Nc1cc(Cl)ccc1N1CCOCC1)c1cnccn1 | · | · | -1 | 5 | · | ·
O=S(=O)(Nc1ccc2c(c1)OCCO2)c1cnc[nH]1 | 0.9 | 12 | · | -29 | 78* | 0.2
CC(C)(C)c1ccc(S(=O)(=O)NCCc2ccncc2)cc1 | 0 | 100* | 19 | · | 92* | 0.1
Clc1ccc2[nH]cc(-c3nnnn3-c3ccc4ccccc4c3)c2c1 | 1.1 | -5 | 5 | · | -16 | 1.2
COc1ccc2c(c1)Cc1sc(NC(C)=O)nc1-2 | 0.6 | 37 | -6 | 23 | 33 | 0.7
Cc1nn(S(=O)(=O)c2cccs2)c(C)c1Sc1ccc([N+](=O)[O-])cc1 | 0.8 | 24 | 1 | -76 | 28 | 0.7
Cc1cc(C)nc(SCC(=O)Nc2ncc(C(F)(F)F)cc2Cl)n1 | · | · | · | 21 | · | ·
COc1ccc(CCNc2cc(-c3ccccc3)nc3ncnn23)cc1 | 0.6 | 36 | 8 | 7 | 56* | 0.4
N#Cc1ccc(CSc2nnc(-c3cccs3)n2-c2ccccc2)cc1 | 0.1 | 93* | -4 | 15 | 92* | 0.1
O=C(c1cc(C2CC2)on1)N1CCN(c2ccc(F)cc2)CC1 | 0.2 | 83* | 18 | · | 16 | 0.8
O=C(CC1CCCCC1)NCc1cn2ccsc2n1 | 0.6 | 37 | -29 | 8 | 53* | 0.5
CCOC(=O)c1c(-c2ccc(C)o2)csc1NC(=O)CN1CCOCC1 | 0.5 | 54* | 19 | 13 | 72* | 0.3
CC(=O)N1C(c2ccccc2)CC(=O)OC1c1ccc2c(c1)OCO2 (stereo not given) | 0.3 | 69* | 4 | -23 | 14 | 0.9
COc1ccccc1C1C(C(N)=O)=C(C)Nc2nc(-c3ccc(Cl)cc3)nn21 (stereo not given) | 0.6 | 41 | 12 | -29 | 6 | 0.9
COc1cc(C(=S)N2CCCC2)cc(Cl)c1OCC(=O)Nc1ccc(C)cc1C | · | · | · | -1 | · | ·
SMILES | CYP2C19 activ | CYP2C19 inhib | F-actin modifier | E-sel TNF inh | CYP2C9 inhib | CYP2C9 activ
CCOC(=O)c1ccc(N2C(=O)c3n[nH]c(C)c3C2c2cccnc2)cc1 (stereo not given) | 0.7 | 30 | -15 | 0 | 68* | 0.3
COc1cc(-c2cc(OC)c3c(C)oc(C)c3c(=O)c2)ccc1O | 0.6 | 42 | 33 | 24 | 94* | 0.1
O=C(c1cc(-c2ccccn2)nc2c(Cl)cccc12)N1CCN(S(=O)(=O)c2ccccc2)CC1 | · | · | · | -11 | · | ·
O=C(CCS(=O)(=O)c1ccc(Br)s1)NCc1ccccc1 | 0.4 | 60* | · | 16 | 34 | 0.7
CC(C)(C)c1ccc(C(=O)CSc2n[nH]c(=O)[nH]c2=O)cc1 | 1 | 2 | -17 | 3 | 53* | 0.5
COc1cc(C(=O)Nc2ccc(Br)cc2C(=O)c2cc(OC)c(OC)c(OC)c2)cc(OC)c1OC | 0.3 | 68* | 15 | 19 | 93* | 0.1
Cn1c(=O)c2sccc2n2c(CCCC(=O)NCc3ccc4c(c3)OCO4)nnc12 | 0.2 | 77* | 5 | -38 | 6 | 0.9
CCOc1ccc(S(=O)(=O)N2CCc3cc(OC)c(OC)cc3C2)cc1 | · | · | · | 1 | · | ·
CCOC(=O)C1CCCN(CC(=O)NC2=Nc3ccccc3N=C(C)C2c2ccccc2)C1 (stereo not given) | 0.1 | 90* | 14 | -32 | 91* | 0.1
COC(=O)c1ccc(NC(=O)CCS(=O)(=O)c2ccc(Br)s2)cc1 | 0.8 | 21 | 8 | -6 | 61* | 0.4
CC(C)(C)C(=O)NCCN1C(=O)S/C(=C\c2ccc([N+](=O)[O-])cc2)C1=O | · | · | · | -25 | · | ·
Cc1cc(C)n(-c2nc(NCC3CCCO3)c3c4c(sc3n2)COC(C)(C)C4)n1 (stereo not given) | 1 | 1 | -8 | 5 | 20 | 0.8
COc1ccc(CCNC(=O)CSc2nc(N)c3c(C)c(C)oc3n2)cc1OC | 0.4 | 62* | -10 | -19 | 40 | 0.6
Cc1ccccc1NC(=O)Cc1nnc(SCc2ccc(Cl)c(Cl)c2)n1C | 0.8 | 24 | 8 | -14 | 18 | 0.8
O=C(NCc1ccncc1)C1CCN(S(=O)(=O)Cc2ccccc2)CC1 | 0.6 | 44 | 8 | · | 92* | 0.1
CCOc1cc(/C=N/NC(=O)COc2cccc(C)c2)ccc1OC(=O)c1cccs1 | 0.8 | 18 | -20 | -51 | 59* | 0.4
CCn1c(SCC(=O)Nc2oc(-c3ccccc3)c(-c3ccccc3)c2C#N)nnc1-c1ccncc1 | 0.4 | 58* | 2 | 2 | 78* | 0.2
CCNC(=O)CC1SC(=Nc2ccc(C)cc2)N(CC)C1=O (stereo not given) | 0.5 | 53* | -3 | -14 | 27 | 0.7
Cc1nn(-c2ccccc2)c2sc(C(=O)O)cc12 | 1 | -3 | · | 97* | -16 | 1.2
COC(=O)CSc1nsc(SCC(=O)OC)c1C#N | 0.5 | 54* | · | -2 | 23 | 0.8
COc1ccc(NC(=O)[C@@H]2[C@@H]3C(=O)N(C4CCCCC4)C(=O)[C@@H]3C3c4ccccc4C=CN32)cc1 (stereo not given in full) | 0.5 | 46 | 17 | · | 57* | 0.4
CC(C)CCn1c(CN2CCN(C(=O)c3ccco3)CC2)nc2c1c(=O)n(C)c(=O)n2C | 0.8 | 16 | -14 | · | 20 | 0.8
C/C(CC(=O)N1CCN(C=O)CC1)=N\NC(=O)c1cc2ccccc2cc1O | · | · | · | -24 | · | ·
CC(=O)C(C)Oc1cc(C)cc2oc(=O)c(C)c(C)c12 (stereo not given) | 0.7 | 28 | 19 | · | 57* | 0.4
